Shown are actives, neighbours in structure and some others; about 19% of the full set was active somewhere.
TGFb inhibitor = TGF-b pathway inhibition; HepG2 CAGA-GFP TGF-b/SMAD3 reporter, GFP fluorescence, 18 h; TGF-beta stimulated, 500 pg/mL final; Potency, µM (doses to about 46.1 µM), inactives show at the highest dose activity, negative = inhibition, most hits filed as inhibitors; 410,000 tested, 1.2% active; further: potency means the concentration at half of the fitted maximal effect; on the % scale 0 is the no-effect control and ±100 the full control effect; nearly all actives have a fitted effect of over 65% in size
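Inhibition of TGF-beta-driven CAGA-GFP reporter expression in HEPG2 cells is measured by cellular GFP fluorescence after 18 h stimulation with 500 pg/mL recombinant TGF-beta in 1% FBS medium at 37 degrees C.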
HepG2 tox = counter-screen for TGF-b inhibitors: cytotoxicity in HepG2 cells; AID 588856; 410,000 tested, 0.76% active; HepG2 CAGA-GFP viability, ATP luminescence, 18 h; Potency, µM (doses to about 46.1 µM), for the others: top-dose activity change, negative = cytotoxicity, most hits filed as cytotoxic; further: potency means the concentration at half of the fitted maximal effect
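CellTiter-Glo luminescence gave cytotoxicity after 18 hours at 37 degrees C. The cells were HepG2 CAGA-GFP in 1% FBS DMEM, stimulated with 500 pg/mL TGF-beta after compound addition. %Activity was normalised to no-cell wells (complete cell-killing) and DMSO (no toxicity), and curves were fitted and classified.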
TDP1 cell noCPT = qHTS for Inhibitors of human tyrosyl-DNA phosphodiesterase 1 (TDP1): qHTS in cells in absence of CPT; DT40 Tdp1-/- hTDP1 cells, no CPT, ATP luminescence, 48 h; 420,000 tested, 15% active; Potency, µM (doses to about 46.2 µM), without a hit: at the highest dose activity change, negative = growth inhibition, most hits filed as inhibitors; AID 686978, 2013; further: potency means the concentration at half of the fitted maximal effect; on the % scale 0 is the no-effect control and ±100 the full control effect; nearly all actives have a fitted effect of over 55% in size
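Stably hTDP1-transfected Tdp1-null chicken DT40 cells were treated with library compounds minus camptothecin and grown for at least 48 hr at 37 °C, after which cellular ATP was quantified by luminescence.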
IL-1B inflam inh = inflammasome signaling inhibition, IL-1 beta readout; THP-1 LPS/ATP IL-1B secretion, AlphaLISA, 16 h; hits give low values; activity change, % at 57.5 µM; 360,000 tested, 4.7% active; AID 743279; in the data active means activity change below about -50%; inconclusive means mostly about -30% to -49%; further: on the % scale 0 is the no-effect control and ±100 the full control effect
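Secreted IL-1B measured by AlphaLISA bead assay after 16 h compound exposure of THP-1 cells; compounds (final up to 57.5 uM) added 1 h before LPS (250 ng/mL) and ATP (1.25 mM) stimulation; lower signal means less secretion.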
DT40 TDP1 CPT = growth inhibition of DT40 Tdp1-/-;hTDP1 cells with camptothecin (screen for TDP1 inhibitors); AID 686979; 420,000 tested, 12% active; chicken DT40 Tdp1-/-;hTDP1 cells + 20 nM CPT, ATP luminescence, 48 h; Potency, µM (series often up to 46.2 µM), without a hit: at the top dose activity change, negative = growth inhibition, most hits filed as inhibitors; further: potency means the concentration at half of the fitted maximal effect; on the % scale 0 is the no-effect control and ±100 the full control effect; nearly all actives have a fitted effect of over 55% in size
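Chicken DT40 Tdp1-/- cells stably complemented with human TDP1 were seeded at 400 cells/well in medium containing 20 nM camptothecin, exposed to pin-transferred compounds, and grown at 37 °C for at least 48 hr. Viability was read as ATP luminescence.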
S-ASM inh = inhibitors of human secretory acid sphingomyelinase; placental ASM, HMU-PC fluorogenic substrate, 60 min; Potency, µM (top dose mostly 57.5 µM), for inactives: at the top dose activity change, negative = inhibition, usual class: inhibitors; 340,000 tested, 0.006% active; further: potency means the concentration at half of the fitted maximal effect
Target sequence (P17405 47-631 limits assumed): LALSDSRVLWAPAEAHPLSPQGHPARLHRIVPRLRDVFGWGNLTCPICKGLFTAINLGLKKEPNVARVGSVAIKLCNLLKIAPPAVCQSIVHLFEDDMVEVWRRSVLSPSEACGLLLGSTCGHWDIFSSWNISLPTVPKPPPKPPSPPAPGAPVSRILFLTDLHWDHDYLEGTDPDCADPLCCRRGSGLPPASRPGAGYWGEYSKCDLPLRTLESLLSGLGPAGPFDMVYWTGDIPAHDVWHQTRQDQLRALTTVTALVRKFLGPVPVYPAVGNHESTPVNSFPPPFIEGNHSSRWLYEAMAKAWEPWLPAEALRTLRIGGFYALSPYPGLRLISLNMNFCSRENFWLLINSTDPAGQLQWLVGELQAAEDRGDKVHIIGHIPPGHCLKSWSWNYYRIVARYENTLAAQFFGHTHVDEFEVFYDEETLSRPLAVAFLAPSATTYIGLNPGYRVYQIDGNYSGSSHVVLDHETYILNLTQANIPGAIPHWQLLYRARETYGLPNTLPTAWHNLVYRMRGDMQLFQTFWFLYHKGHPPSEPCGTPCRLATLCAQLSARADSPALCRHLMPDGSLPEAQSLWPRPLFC
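HMU-PC0 cleavage (9 uM final) by human placental ASM, 60 min at 37 °C following 10 min compound exposure at RT; stopped at pH 10, fluorescence Ex 386/Em 447 nm.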
* = called active by the depositor; i = inactive; ? = inconclusive; nt = not tested or not shown; [ ] = remark or other dose. Unless noted, the call rests on the fitted dose curve; in most records, active means well fitted curve in the direction sought with a large enough effect; inconclusive means small, poorly fitted or top-dose-only effect, or another doubt; inactive means no such curve, though single readings can be large; an effect the other way counts as inactive or inconclusive.

SMILES	TGFb inhibitor	HepG2 tox	TDP1 cell noCPT	IL-1B inflam inh	DT40 TDP1 CPT	S-ASM inh
COc1ccc(C(=O)n2cnc3ccccc32)cc1	-2.9%	-3.6%	12.0%	11.3	-5.2%	-1.9%
CS(=O)(=O)N(Cc1nc(-c2ccc(F)cc2)no1)c1ccccc1Cl	?	-16.8%	?	?	18.4µM*	-15.6%
Oc1ccccc1C=Nc1ccccc1-c1nc2ccccc2[nH]1	-24.5%	-40.9%	16.4µM*	-3.1	?	i
O=C(N/N=C/c1ccc2ncccc2c1)c1cc(-c2cccs2)nc2ccccc12	17.6%	34.0%	3.26µM*	30.3	2.91µM*	171.9%
COc1ccc(Cl)cc1NC(=O)c1ccc2c(c1)CCN2S(C)(=O)=O	0.5%	-26.7%	?	nt	?	nt
COC(=O)C1CCN(C(=O)c2ccc3nc(-c4cccc(OC)c4)oc3c2)CC1	-26.9%	-29.8%	-28.2%	8.0	-25.2%	-0.6%
Cc1ccccc1N1CC(=O)N(c2ccccc2C)CC1=O	11.4%	-4.7%	-14.0%	24.1	-5.0%	2.7%
Cc1ccccc1C(=O)Nc1ccc2nc3n(c(=O)c2c1)CCC3	-6.7%	-12.1%	-18.6%	18.5	-10.5%	4.3%
CCC1CCCCN1C(=O)Cn1c(=O)n(CCCCCC(=O)NCc2ccccc2Cl)c(=O)c2sccc21 (stereo not given)	1.2%	-14.6%	18.4µM*	nt	?	nt
CCc1cnc2c(c1SCC(=O)Nc1ccc(Cl)cc1)c(=O)n(C)c(=O)n2C	13.0%	1.4%	-4.8%	nt	-13.1%	nt
COc1cccc(CNC(=O)c2cc3c(=O)oc4ccc(C)cc4c3s2)c1	-10.0%	7.3%	20.6µM*	nt	?	nt
Cc1ccc(NC(=O)Cn2c(=O)ccc3cc(S(=O)(=O)N4CCC(C)CC4)ccc32)cc1Cl	2.1%	-20.1%	6.51µM*	nt	11.6µM*	nt
Cc1ccsc1C(=O)N1CCC1(C)C(=O)NCc1cccc2ccccc12 (stereo not given)	41.3%	1.1%	?	-14.9	?	nt
Cc1ccsc1C1Cc2c(C(=O)NCc3cccnc3)c(=O)cc(C)n2-c2ccccc2S1 (stereo not given)	nt	nt	-16.6%	nt	-1.1%[9.04 µM]	nt
COc1cc(NC2c3ccccc3C(=O)N2Cc2ccc3c(c2)OCO3)cc(OC)c1OC (stereo not given)	-5.5%	-7.7%	?	-7.1	-7.3%	7.5%
COc1ccc(OC)c(C2=NS(=O)(=O)N(C)C(C(=O)Nc3cccc(C(C)=O)c3)=C2)c1	5.7%	-4.7%	?	-0.9	20.6µM*	?
CC1CCCC(C)N1C(=O)COC(=O)c1nn(C)c(=O)c2ccccc12 (stereo not given)	-3.5%	5.2%	0.1%	22.3	14.7%	-1.7%
COc1ccnc(Oc2ccccc2)c1C#N	-27.5%	0.7%	-8.8%	-7.3	-9.7%	1.3%
O=C(Nc1ccc(N2CCN(C(=O)c3ccccc3F)CC2)cc1)c1cncc(Br)c1	-0.7%	-7.4%	18.4µM*	-57.9*	?	-2.9%
COc1ccc(N(C(C)C(=O)N2CCC(Cc3ccccc3)CC2)S(C)(=O)=O)cc1 (stereo not given)	10.7%	0.8%	8.2µM*	-1.4	6.51µM*	-21.7%
CC(NCC(c1ccco1)N1CCCCC1)C(=O)NC1CCCC1 (stereo not given)	8.5%	-19.7%	?	2.4	0.9%	14.9%
COc1ccc(CCN(Cc2cccs2)S(=O)(=O)c2ccc(S(=O)(=O)N3CCC(C)CC3)cc2)cc1OC	-4.8%	1.3%	?	7.3	-28.0%	3.2%
O=[N+]([O-])c1cc(/C=N\Nc2nc(-c3ccccc3)cs2)ccc1O	5.2%	10.4%	18.4µM*	-15.1	14.6µM*	-16.0%
Cc1cc(NC2=CC(=O)C(=O)c3ccccc32)no1	?	-91.0%	11.6µM*	-100.7*	6.51µM*	-2.7%
COc1ccc(-c2cc3nc(-c4ccccc4)cc(N4CCCC(O)C4)n3n2)cc1 (stereo not given)	-21.7%	-15.3%	11.6µM*	?	16.4µM*	i
